This passage reports growth inhibition results from PubChem BioAssay (NCI).

SMILES strings stand for the structures. Several values for one entry are separate records, joined by “and”; a condition that tells them apart may be missing. Equal values may be shown once. Compounds without any hit were thinned out: in the full panel of roughly 79,000, 15% have a hit. Some structures have more than one record in an assay (separate samples or runs), and their calls can disagree. Activity calls are given as the source filed them. Rule as the data show it: active = growth inhibition above about 70%; inactive = the rest.

The first test can be described thus: NCI Yeast Anticancer Drug Screen. Data for the cln2 rad14 strain (AID 165).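 Also: 0% = growth equal to vehicle treated cultures.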 Conditions: S. cerevisiae cln2 rad14 strain, at 5.0 µM (retest, dose inferred, filed as 0.5), stronger effect = higher value. In outline: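 Yeast carrying cln2 and rad14 alterations (cell cycle control and DNA damage repair) were exposed to compounds. Growth inhibition was measured against vehicle-treated controls.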
Turning to `CNC(=O)OCc1c(COC(=O)NC)c(C)n(-c2ccc(Cl)c(Cl)c2)c1C`, the growth inhibition was 7% (inactive).

In the case of `COc1ccc2nc(N/N=C/c3sccc3C)cc(C)c2c1`, the growth inhibition was 95% (active).

`CCCCCCCCCCCC[N+](C)(C)Cc1ccccc1` (tested in a mixture with another compound): the growth inhibition was 66% (inactive) and 58% (inactive) and 61% (inactive).

Consider `CC(C)c1ccc(O)c(=O)cc1`, for which the growth inhibition was 6% (inactive) and 5% (inactive) and -1% (inactive).

Turning to `S=c1[nH]nc(Cc2ccccc2)c(=S)[nH]1`, the growth inhibition was 45% (inactive).

Regarding `COc1ccc2nc3cccc([N+](=O)[O-])c3c(NCCCO)c2c1`, the growth inhibition was 99% (active).

Take `CCN(CC)CCSc1c2ccccc2nc2cc(NCC(=O)Nc3ccccc3-c3ccccc3NC(=O)CNc3ccc4c(SCCN(CC)CC)c5ccccc5nc4c3)ccc12`: the growth inhibition is 15% (inactive).

In the case of `Cc1ccc(N(C=O)c2c([N+](=O)[O-])cc([N+](=O)[O-])c3c2=[N+]([O-])CN=3)cc1`, the growth inhibition was 28% (inactive).

For the compound `Nc1ccccc1SSc1ccccc1N`, the growth inhibition was 17% (inactive) and 4% (inactive) and 13% (inactive).

Consider `COc1ccc(C(=O)OCCc2ccccc2)cc1`, for which the growth inhibition is -1% (inactive).

Consider `COc1ccc(C(=O)NCCN(C)C)c2nc3ccccc3cc12`, for which the growth inhibition is 17% (inactive).

On to `O=c1[nH]c(=O)n(CCCO)cc1F`, for which the growth inhibition is 13% (inactive).

On to `CCCCCCCCCCCC[N+](C)(C)C`, for which the growth inhibition is 3% (inactive) and -1% (inactive) and 2% (inactive).

As for `COc1ccc(/C(=N/O)c2ccccc2C2=Nc3ccccc3C(NCc3ccccc3)O2)cc1C` (stereo unspecified), the growth inhibition was 31% (inactive).

In the case of `CCCC(=O)OC(OC(=O)CCC)c1ccc([N+](=O)[O-])o1`, the growth inhibition is 1% (inactive).

For `O=C(/C(=C/c1ccccc1)CBr)c1ccccc1`, the growth inhibition is 25% (inactive).

As to `O=C(Cc1ccccc1F)NC1=C(Cl)C(=O)c2ccccc2C1=O`, the growth inhibition is 33% (inactive).

Consider `Cc1cccc(N2CCN(C(=O)/C(=C/c3ccccc3)NC(=O)c3ccccc3)CC2)c1`, for which the growth inhibition was -5% (inactive).

For the compound `OCC(O)C(O)C(O)C(O)c1nc2ccccc2[nH]1` (stereo unspecified), the growth inhibition was 0% (inactive) and 2% (inactive).

As to `c1cc(Nc2ccc3c(c2)OCO3)c2cc(C3CCCCC3)ccc2n1`, the growth inhibition is 40% (inactive).

For `Cc1ccc2nc(N/N=C/c3ccc(C)s3)cc(C)c2c1`, the growth inhibition is 17% (inactive).

As to `COc1cc(NCCCCCNC(C)C)c2ncccc2c1Cl`, the growth inhibition is 8% (inactive).

Regarding `COc1cccc2c1C(=O)c1c(O)c3c(c(O)c1C2=O)CC(O)(C(=O)CO)CC3OC1CC(N)C(O)C(C)O1` (stereo unspecified), the growth inhibition was 2% (inactive) and 8% (inactive) and 23% (inactive).

For `COc1ccc2cc(CN3CCC(C4CCN(Cc5ccc6cc(OC)ccc6c5)CC4)CC3)ccc2c1`, the growth inhibition was 19% (inactive).

Take `CC(=O)O/N=C/c1c2ccccc2cc2ccccc12`: the growth inhibition was 15% (inactive).

Consider `CC[C@@]1(OC(=O)CN(C)C)C(=O)OCc2c1cc1n(c2=O)Cc2cc3ccccc3nc2-1`, for which the growth inhibition is 15% (inactive).

Consider `CC1(C)CC(=O)C(C(CC(c2ccccc2)c2cc3c(cc2O)OCO3)C2=C(O)CC(C)(C)CC2=O)=C(O)C1` (stereo unspecified), for which the growth inhibition is 21% (inactive).

In the case of `CCCCCCC(CCl)c1sc(-c2csc(CCNC(=O)OC(C)(C)C)n2)nc1C(=O)OC` (stereo unspecified), the growth inhibition is 47% (inactive).

Regarding `CCOC(=O)C1=C(C)NC(C)=C(C(=O)OCC)C1c1cccc([N+](=O)[O-])c1`, the growth inhibition is 45% (inactive).

In the case of `COc1nc(N)c(N=CC(OC(C)=O)C(OC(C)=O)C(COC(C)=O)OC(C)=O)c(=O)n1C` (stereo unspecified), the growth inhibition is -6% (inactive) and 1% (inactive) and 6% (inactive).

As to `Cc1ccc2c(/C=C/c3ccc(N(C)C)cc3)ccnc2c1C`, the growth inhibition is 22% (inactive).

Consider `Cc1cc(SC#N)ccc1O`, for which the growth inhibition is -1% (inactive) and 26% (inactive) and -3% (inactive).

`O=C1C(Br)=CC(Br)(Br)C=C1Br`: the growth inhibition is 56% (inactive).

Still in this test, the particulars now being: S. cerevisiae cln2 rad14 strain, at 50.0 µM (retest, dose inferred, filed as 5.0), stronger effect = higher value.
As for `CNC(=O)OCc1c(COC(=O)NC)c(C)n(-c2ccc(Cl)c(Cl)c2)c1C`, the growth inhibition is -10% (inactive).

As for `COc1ccc2nc(N/N=C/c3sccc3C)cc(C)c2c1`, the growth inhibition was 95% (active).

Take `CCCCCCCCCCCC[N+](C)(C)Cc1ccccc1` (tested in a mixture with another compound): the growth inhibition is 99% (active).

Consider `CC(C)c1ccc(O)c(=O)cc1`, for which the growth inhibition is 21% (inactive) and 15% (inactive) and 2% (inactive).

Consider `S=c1[nH]nc(Cc2ccccc2)c(=S)[nH]1`, for which the growth inhibition was 67% (inactive).

As to `COc1ccc2nc3cccc([N+](=O)[O-])c3c(NCCCO)c2c1`, the growth inhibition was 99% (active).

As to `CCN(CC)CCSc1c2ccccc2nc2cc(NCC(=O)Nc3ccccc3-c3ccccc3NC(=O)CNc3ccc4c(SCCN(CC)CC)c5ccccc5nc4c3)ccc12`, the growth inhibition was 13% (inactive).

For `Cc1ccc(N(C=O)c2c([N+](=O)[O-])cc([N+](=O)[O-])c3c2=[N+]([O-])CN=3)cc1`, the growth inhibition was 81% (active).

With `Nc1ccccc1SSc1ccccc1N`, the growth inhibition is 99% (active) and 5% (inactive).

On to `COc1ccc(C(=O)OCCc2ccccc2)cc1`, for which the growth inhibition was -2% (inactive).

Take `COc1ccc(C(=O)NCCN(C)C)c2nc3ccccc3cc12`: the growth inhibition was 25% (inactive).

Take `O=c1[nH]c(=O)n(CCCO)cc1F`: the growth inhibition was 26% (inactive).

Consider `CCCCCCCCCCCC[N+](C)(C)C`, for which the growth inhibition was 97% (active) and 96% (active) and 99% (active).

As to `COc1ccc(/C(=N/O)c2ccccc2C2=Nc3ccccc3C(NCc3ccccc3)O2)cc1C` (stereo unspecified), the growth inhibition is 51% (inactive).

Regarding `CCCC(=O)OC(OC(=O)CCC)c1ccc([N+](=O)[O-])o1`, the growth inhibition was 8% (inactive).

For the compound `O=C(/C(=C/c1ccccc1)CBr)c1ccccc1`, the growth inhibition was 93% (active).

`O=C(Cc1ccccc1F)NC1=C(Cl)C(=O)c2ccccc2C1=O`: the growth inhibition was 45% (inactive).

In the case of `Cc1cccc(N2CCN(C(=O)/C(=C/c3ccccc3)NC(=O)c3ccccc3)CC2)c1`, the growth inhibition is 35% (inactive).

With `OCC(O)C(O)C(O)C(O)c1nc2ccccc2[nH]1` (stereo unspecified), the growth inhibition is -1% (inactive) and 14% (inactive).

Consider `c1cc(Nc2ccc3c(c2)OCO3)c2cc(C3CCCCC3)ccc2n1`, for which the growth inhibition is 46% (inactive).

In the case of `Cc1ccc2nc(N/N=C/c3ccc(C)s3)cc(C)c2c1`, the growth inhibition is -18% (inactive).

For `COc1cc(NCCCCCNC(C)C)c2ncccc2c1Cl`, the growth inhibition is 41% (inactive).

Consider `COc1cccc2c1C(=O)c1c(O)c3c(c(O)c1C2=O)CC(O)(C(=O)CO)CC3OC1CC(N)C(O)C(C)O1` (stereo unspecified), for which the growth inhibition was 1% (inactive) and 4% (inactive) and 53% (inactive).

On to `COc1ccc2cc(CN3CCC(C4CCN(Cc5ccc6cc(OC)ccc6c5)CC4)CC3)ccc2c1`, for which the growth inhibition is -48% (inactive).

In the case of `CC(=O)O/N=C/c1c2ccccc2cc2ccccc12`, the growth inhibition is 40% (inactive).

As for `CC[C@@]1(OC(=O)CN(C)C)C(=O)OCc2c1cc1n(c2=O)Cc2cc3ccccc3nc2-1`, the growth inhibition is 89% (active).

Consider `CC1(C)CC(=O)C(C(CC(c2ccccc2)c2cc3c(cc2O)OCO3)C2=C(O)CC(C)(C)CC2=O)=C(O)C1` (stereo unspecified), for which the growth inhibition was 98% (active).

Regarding `CCCCCCC(CCl)c1sc(-c2csc(CCNC(=O)OC(C)(C)C)n2)nc1C(=O)OC` (stereo unspecified), the growth inhibition is -2% (inactive).

On to `CCOC(=O)C1=C(C)NC(C)=C(C(=O)OCC)C1c1cccc([N+](=O)[O-])c1`, for which the growth inhibition is 54% (inactive).

Take `COc1nc(N)c(N=CC(OC(C)=O)C(OC(C)=O)C(COC(C)=O)OC(C)=O)c(=O)n1C` (stereo unspecified): the growth inhibition is -13% (inactive) and 6% (inactive) and 19% (inactive).

Take `Cc1ccc2c(/C=C/c3ccc(N(C)C)cc3)ccnc2c1C`: the growth inhibition was 61% (inactive).

Regarding `Cc1cc(SC#N)ccc1O`, the growth inhibition was 64% (inactive) and 91% (active) and 71% (active).

As to `O=C1C(Br)=CC(Br)(Br)C=C1Br`, the growth inhibition was 100% (active).
